Screens: PubChem, several laboratories
This is a sample that favours compounds with a hit; in the whole collection about 3.2% have one here.
dFosB activator = mouse delta FosB homodimer activation | purified delta FosB, TAMRA-CDK5 oligo fluorescence polarization; percent of positive-control signal above neutral wells | activation, % at 25 µM | 340,000 tested, 0.99% active;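 active = mean activation above about 17%, with every replicate also reaching it, limit read from the data, passing the limit was not always enough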
Target sequence (P13346 whole entry, looked up): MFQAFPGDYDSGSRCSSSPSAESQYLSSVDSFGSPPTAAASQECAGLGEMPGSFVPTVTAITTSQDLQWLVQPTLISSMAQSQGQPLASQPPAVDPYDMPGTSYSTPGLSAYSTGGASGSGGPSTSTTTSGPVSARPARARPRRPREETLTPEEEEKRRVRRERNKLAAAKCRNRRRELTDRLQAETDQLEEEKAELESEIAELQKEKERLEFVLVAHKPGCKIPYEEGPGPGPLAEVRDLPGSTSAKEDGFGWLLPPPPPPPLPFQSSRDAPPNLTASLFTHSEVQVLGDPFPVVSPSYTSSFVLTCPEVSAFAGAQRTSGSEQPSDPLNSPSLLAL
SMARCA2 act = activators of SMARCA2 function | MG213 cells, MMTV-luciferase reporter, dexamethasone, overnight | activation, % at 9.1 µM | 370,000 tested, 1% active | AID 652017; in the data active = activation above about 7.8%;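 note: 0% = vehicle wells and 100% = reference activator wells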
Rtt109 HAT inh = blocks Candida albicans Rtt109/Vps75 acetyltransferase activity; AID 540336; 330,000 tested, 0.16% active; inhibition, % at 34.9 µM; purified Rtt109/Vps75, ThioGlo CoA-SH fluorescence, 4 h;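 active = inhibition of at least 50% in every replicate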
esBAF inh = inhibitors of esBAF chromatin remodeling in mouse ES cells; 350,000 tested, 2% active; reporter increase, % at 12.5 µM; Bmi1-luciferase knock-in reporter, 24 h; 100% = twice the neutral-well signal; in the data active = activation above about 40%;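 note: 0% = median of the plate's neutral control wells and 100% = double that signal; a rise in the Bmi1 reporter signal indicates esBAF inhibition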
CDK5 inh = CDK5/p35 (human) kinase inhibition | Q00535+Q15078 | Recombinant CDK5/p35, ADP-Glo luminescence, 60 min | inhibition, % at 10 µM | 330,000 tested, 0.01% active | AID 488839;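 active = highest replicate inhibition of at least 50% and at least 75% of replicates reaching 50%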;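 note: plate controls were DMSO neutral control for no effect and GW8510 at 10 µM for full effect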
DYRK1A inh = blocks rat Dyrk1A kinase activity; 310,000 tested, 0.43% active; ADP-Glo luminescence, NFATc1 peptide; inhibition, % at 12.5 µM; Q63470; AID 504441; in the data active = inhibition above about 50%;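 note: plate controls were vehicle with enzyme for no effect and no enzyme for full effect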
SMARCA2 conf = SMARCA2 activation, confirmation screen | shares compounds with SMARCA2 act | MG213 cells, MMTV-luciferase with dexamethasone, luminescence, overnight; MG213 cells expressing E1A, Rb sequestered; DMSO wells 0%, reference activator 100% | activation, % at 9.1 µM | 3,500 tested, 30% active;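 active = activation above its plate's cutoff, the mean activation of tested wells plus 3 SD, cut at about 7.9% in these data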
GAL4-VP16 Luc = activates GAL4-VP16 luciferase, flagging SMARCA2 activator hits; shares compounds with SMARCA2 act; HEK293 GAL4-VP16 pG5luc reporter, luciferase luminescence; scaled: DMSO wells 0%, SAHA wells 100%; activation, % at 9.1 µM; 3,500 tested, 41% active; AID 686939;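 active = activation above the solvent-only control well mean plus 3 SD, averaged across control plates, cut at about 5.2% in these data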
The depositor's hits bear a star.

Results for Cn1c2ccccc2c(=O)c2cc(C#Cc3ccccn3)ccc21 ?
dFosB activator: -15.1; SMARCA2 act: 8.1*; Rtt109 HAT inh: -6.5; esBAF inh: 1.6; CDK5 inh: 0.1; DYRK1A inh: 15.6; SMARCA2 conf: 20.6*; GAL4-VP16 Luc: 5.3*

How did CCN(CC)CCN1C(=O)C(=O)/C(=C(/O)c2cnn(-c3ccccc3)c2C)C1c1ccc(C)o1 (configuration not stated) do in these assays?
dFosB activator: -10.3; SMARCA2 act: 12.2*; Rtt109 HAT inh: 5.5; esBAF inh: inconclusive; CDK5 inh: 0.5; DYRK1A inh: 0.8; SMARCA2 conf: 6.2; GAL4-VP16 Luc: 3.0

Results for CCC(=O)Nc1cccc(NC(=S)NC(=O)c2cc3ccccc3o2)c1 ?
dFosB activator: 1.6; SMARCA2 act: 11.6*; Rtt109 HAT inh: 7.8; CDK5 inh: 1.9; DYRK1A inh: -6.0; SMARCA2 conf: -1.7; GAL4-VP16 Luc: 15.3*

How did Cc1ccccc1C(=O)c1cccn1CC(=O)NCc1ccccc1 do in these assays?
dFosB activator: -6.8; SMARCA2 act: -0.1; Rtt109 HAT inh: -5.2; esBAF inh: 16.3; CDK5 inh: 0.2; DYRK1A inh: -0.3

How did Cn1c(C(=O)Nc2ccccc2)cc2sccc21 do in these assays?
dFosB activator: -3.6; SMARCA2 act: 9.2*; Rtt109 HAT inh: 3.7; esBAF inh: -10.3; CDK5 inh: 0.2; DYRK1A inh: 5.7; SMARCA2 conf: 8.7*; GAL4-VP16 Luc: 7.2*

What do the screens show for `N#CCCN(C(=O)c1cc2c(s1)-c1ccccc1S(=O)(=O)C2)c1ccccc1`?
dFosB activator: -6.3; SMARCA2 act: -4.1; Rtt109 HAT inh: -2.1; esBAF inh: -4.0

How did CC(=O)Nc1ccc(-c2cn3cc(C)ccc3n2)cc1 do in these assays?
dFosB activator: -7.8; SMARCA2 act: 8.1*; Rtt109 HAT inh: 12.6; CDK5 inh: 3.8; DYRK1A inh: 3.0; SMARCA2 conf: 7.1; GAL4-VP16 Luc: 11.0*

Results for C[C@H]1CN([C@@H](C)CO)C(=O)c2cccc(NS(C)(=O)=O)c2O[C@H]1CN(C)C(=O)NC1CCCCC1 ?
esBAF inh: 0.5

How did COCC(=O)N1C[C@@H]2[C@H](c3ccccc31)[C@H](CO)N2C(=O)C1CCCCC1 do in these assays?
esBAF inh: 3.1

What do the screens show for `C[C@@H]1CN([C@H](C)CO)C(=O)c2cccc(NC(=O)C3CCCCC3)c2O[C@H]1CN(C)C(=O)Nc1cccc2ccccc12`?
esBAF inh: 4.4

How did Oc1ccc(C=NNc2nc3ccccc3s2)c(O)c1 do in these assays?
dFosB activator: 7.3; SMARCA2 act: -0.2; Rtt109 HAT inh: 0.7; CDK5 inh: 5.2; DYRK1A inh: 10.4

Results for O=C(/C=C/c1ccc2c(c1)OCO2)Nc1cccnc1 ?
dFosB activator: 10.7; SMARCA2 act: 13.1*; Rtt109 HAT inh: -4.0; CDK5 inh: 0.5; DYRK1A inh: 21.9; SMARCA2 conf: 5.3; GAL4-VP16 Luc: 5.6*

What do the screens show for `O=C(COC(=O)c1nc(Cl)c(Cl)c(Cl)c1Cl)NCc1ccccc1`?
dFosB activator: -9.0; SMARCA2 act: 20.7*; Rtt109 HAT inh: 11.0; esBAF inh: 2.2; CDK5 inh: -2.1; DYRK1A inh: -2.7; SMARCA2 conf: 53.3*; GAL4-VP16 Luc: 1.5

Results for O=C(Nc1cccc(F)c1)N1C[C@H]2[C@@H](c3ccccc31)[C@H](CO)N2C(=O)c1ccccn1 ?
esBAF inh: 7.1

What do the screens show for `CC(C)C(=O)Nc1sc2c(c1C#N)CCCCC2`?
dFosB activator: -0.2; SMARCA2 act: 12.2*; esBAF inh: 50.4*; CDK5 inh: -0.6; DYRK1A inh: 18.5; SMARCA2 conf: 1.7; GAL4-VP16 Luc: 1.7

What do the screens show for `O=c1cnnc(SCCc2ccccc2)[nH]1`?
dFosB activator: -2.3; SMARCA2 act: 8.2*; Rtt109 HAT inh: 1.9; esBAF inh: 4.8; CDK5 inh: -0.5; DYRK1A inh: 8.7; SMARCA2 conf: -1.0; GAL4-VP16 Luc: 0.6

What do the screens show for `Nc1nn(-c2ccccc2)c(N)c1N=Nc1ccccc1`?
dFosB activator: 0.8; SMARCA2 act: 14.6*; Rtt109 HAT inh: -6.7; CDK5 inh: 2.5; DYRK1A inh: -2.1; SMARCA2 conf: 7.4; GAL4-VP16 Luc: 26.7*

What do the screens show for `COc1ccc(Cc2c(-c3ccc(F)cc3)nc3ccc(C)cn23)c(C)c1`?
SMARCA2 act: 9.6*; SMARCA2 conf: 2.0; GAL4-VP16 Luc: 6.4*

What do the screens show for `C[C@@H]1CN([C@@H](C)CO)C(=O)Cc2cc(NS(=O)(=O)c3ccc(Cl)cc3)ccc2O[C@H]1CN(C)C(=O)Nc1ccc2c(c1)OCO2`?
esBAF inh: -5.0

What do the screens show for `CCOC(=O)N/C(N)=N/c1nc2ccccc2s1`?
dFosB activator: -5.9; SMARCA2 act: 9.9*; Rtt109 HAT inh: -1.9; esBAF inh: 56.6*; CDK5 inh: 2.0; DYRK1A inh: -1.0; SMARCA2 conf: 8.4*; GAL4-VP16 Luc: 13.5*

What do the screens show for `CC(C)C#Cc1ccc([C@H]2[C@@H](C#N)N(C(=O)C3CC3)[C@@H]2CO)cc1`?
esBAF inh: 2.0

How did C[C@H](NC(=O)C[C@@H]1CC[C@H](NC(=O)C2CCOCC2)[C@H](CO)O1)c1ccccc1 do in these assays?
esBAF inh: 0.4

How did COc1ccc(/C=C/C(=O)Nc2ccccc2F)cc1S(=O)(=O)N1CCOCC1 do in these assays?
dFosB activator: -7.8; SMARCA2 act: -4.8; Rtt109 HAT inh: -11.1; esBAF inh: 17.5; CDK5 inh: 2.0; DYRK1A inh: 0.5

Results for O=S(=O)(c1ccccc1F)N1CC[C@@H]2[C@H](CO)Nc3ccc(C4=CCCCC4)cc3[C@@H]21 ?
esBAF inh: 4.7

Results for CO[C@H]1CN(C)C(=O)c2ccc(NC(C)=O)cc2OC[C@@H](C)N(Cc2ccncc2)C[C@H]1C ?
esBAF inh: 4.0

What do the screens show for `CCCC(=O)Nc1ccc(C(=O)NNC(=O)c2cccs2)cc1`?
dFosB activator: 7.5; Rtt109 HAT inh: 2.7; esBAF inh: -2.5; CDK5 inh: -0.6; DYRK1A inh: -1.6

What do the screens show for `CNC[C@H]1Oc2ncc(-c3cccc(C(=O)N(C)C)c3)cc2C(=O)N([C@H](C)CO)C[C@H]1C`?
esBAF inh: -7.4
